Screens as filed in PubChem BioAssay.
HCMV antiviral: blocks human cytomegalovirus replication; HFF cells, HCMV-luciferase reporter, 72 h; active compounds read low; AID 1259415; 4.5% of 410,000 active; activity change, negative = inhibition, % at 57.5 µM; in the data active = activity change below about -60%; inconclusive = no clear call, values can overlap the other calls; inactive = above about -39%
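Inhibition of viral replication was scored as loss of reporter luminescence in HFFs infected with HCMV-luciferase (MOI 1 PFU/cell) for 72 h; compounds tested at 2 doses, normalized to buffer and Salinomycin controls.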
HCV inhibitor: inhibitors of hepatitis C virus infection | Huh7.5.1 HCVcc-Cre infection, luciferase reporter, 44 h | Potency, µM (titrated, usually from 41.8 µM), usual class: inhibitors | 3.4% of 340,000 active | AID 651820
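After 44 h co-culture of compound, cells and HCVcc-Cre (~0.5 moi), substrate is added for 15 min at room temperature and luciferase measured over 15 sec. Cells were seeded at 1,000/well and pre-cultured 4 h.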
Shiga inhibitor: blocks Shiga toxin action in Vero cells; AID 2315; inhibition, % at 38.7 µM; 9.2% of 290,000 active; Vero cells, Shiga toxin protein synthesis inhibition reporter; in the data active = inhibition mostly above about 28%, no sharp cut-off; inactive = mostly below about 43%
Cycloheximide cs: counter-screen for Shiga toxin inhibitors: cycloheximide protein synthesis inhibition; 12% of 300,000 active; cell reporter, cycloheximide protein synthesis inhibition counterscreen; AID 2314; max response, %; in the data active = max response mostly above about 13%, no sharp cut-off; inactive = mostly below about 14%; also: read at 38.3 µM for the half of the compounds with a filed dose
Pf growth 96h: P. falciparum growth inhibition at 96 hours. AID 504834. Potency, µM (top dose mostly 28.7 µM), usual class: inhibitors. P. falciparum luciferase reporter growth, 96 h. 6.9% of 320,000 active
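Two parasite generations (96 h, 37 C, 5% CO2) of compound exposure in infected erythrocytes (0.05% parasitemia, 2% hematocrit). Luciferase-reporter P. falciparum; decreased luminescence indicates inhibited growth, aimed at apicoplast-acting delayed death.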
Pf growth 48h: inhibits P. falciparum growth in the first generation, 48 h. P. falciparum luciferase growth in erythrocytes, 48 h. Potency, µM (titrated, usually from 28.7 µM), actives largely listed as inhibitors. 5.9% of 310,000 active. AID 504832
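First compound was added to culture medium, then infected red cells at 0.1% parasitemia and 2% hematocrit (final). After incubation at 37 C under 5% CO2, luciferase detection reagent was dispensed and light output recorded.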
Numbers stand for hits; 0 = inactive; ? = inconclusive; - = not tested or not shown; [ ] = remark or other dose. Rows were chosen to be rich in hits. Some 21% of all compounds tested hit in one or more screens of this group. Unless noted, calls follow the shape of the dose curve; as a rule, active = well fitted inhibition curve with a large enough effect; inconclusive = small, poorly fitted or top-dose-only effect, or another doubt; inactive = no such curve, though single readings can be large or run the other way.

SMILES	HCMV antiviral	HCV inhibitor	Shiga inhibitor	Cycloheximide cs	Pf growth 96h	Pf growth 48h
COc1ccc(-c2oc3ccccc3c(=O)c2OC(=O)c2ccc(C)cc2)cc1	-75	0	0	0	?	?
Brc1cccc(-c2nnn3c2nc(N2CCCCC2)c2ccccc23)c1	0	-	-	-	-	-
CCCOC(=O)CC1C(=O)NCCN1C(=O)OC(C)(C)C (stereo not given)	0	0	0	0	0	0
COc1cccc(CSc2nc3n(n2)C(CC(C)C)C(C(=O)Nc2ccccc2OC)=C(C)N3)c1 (stereo not given)	-70	-	-	-	-	-
CC1(C(=O)NCCc2c[nH]c3ccccc23)CCN1CC1CCCCC1 (stereo not given)	-64	-	-	-	-	-
CCc1ccc(-c2nc(SCC(=O)c3c(N)n(C4CC4)c(=O)[nH]c3=O)n[nH]2)cc1	0	0	-	-	0	0
COc1ccc(/C(C)=N/Nc2nc3ccccc3n3cnnc23)cc1OC	0	?	40	19	?	?
Cc1cc(F)ccc1S(=O)(=O)Nc1ccccc1C(=O)N1CCCC1	0	0	-	-	0	0
CCN(CC)C(=O)c1ccc(NC(=O)Cn2nc(-c3ccc(C)cc3)c3ccccc3c2=O)cc1	0	-	-	-	-	-
CCOC(=O)[C@@H]1[C@H]2COc3ccc(Br)cc3[C@@H]2N2C(=O)N(c3ccc(F)cc3)C(=O)[C@]12C	?	0	0	0	?	?
CC(C)Nc1nc(-c2cccnc2)nc(-c2ccc(Cl)cc2)c1C#N	?	0	0	0	2.3µM	0[0.00184 µM]
Cc1cc[n+](Cc2ccccc2)cc1	?	?	-	-	9.28µM	3.7µM
O=C(Nc1cccc(-c2csc(Nc3ccc(Cl)cc3)n2)c1)c1cccc(C(F)(F)F)c1	0	3.2µM	42	12	?	?
CN(Cc1ccccc1)c1ccc(-c2nc(-c3ccncc3)no2)cc1[N+](=O)[O-]	0	-	-	-	-	-
O=C(C1CC1)N1CCCC(c2ccc(Cl)cc2)=N1	0	?	0	0	0	0
Cc1ccc(C(=O)OCC(=O)c2c[nH]c3ccccc23)cc1S(=O)(=O)N1CCCCC1	0	32µM	0	0	?	?
CCOC(=O)c1c(C)[nH]c(C)c1S(=O)(=O)N1CCCC(C(=O)N2CCN(c3cc(C)ccc3C)CC2)C1 (stereo not given)	0	-	-	-	-	-
Cc1ccc(C(c2sc3ncnn3c2O)N2CCCCC2)cc1 (stereo not given)	0	0	37.3	10.1	?	?
CCC1=Nc2cc(C(=O)NCC3CCCO3)ccc2Sc2ccc(Br)cc21 (stereo not given)	0	?	0	0	?	2.94µM
Cc1cc(C)c(NC(=O)Cn2c(=O)nc(-c3ccccc3)c3cc(Cl)ccc32)c(C)c1	0	-	-	-	-	-
CC1(C(=O)NC2CCN(Cc3ccccc3)CC2)CCN1Cc1ccc2ccccc2c1 (stereo not given)	-67	-	-	-	-	-
Cn1cc(C(=O)NCCc2ccccc2)c(=O)c2cc(S(=O)(=O)N3CCOCC3)ccc21	0	0	-	-	-	-
Cc1cccc(N2C(=O)c3ccccc3C2=O)n1	0	0	0	0	0	0
O=[N+]([O-])c1cccc(/C=N/NC2=NS(=O)(=O)c3ccccc32)c1	0	0	0	0	0	?
CCC(C)n1c(SCc2ccccc2)nc2ccsc2c1=O (stereo not given)	?	?	0	0	4.1µM	?
SMILES	HCMV antiviral	HCV inhibitor	Shiga inhibitor	Cycloheximide cs	Pf growth 96h	Pf growth 48h
CC(C)C[C@H]1CNC(=O)C(=O)N1CC1CCN(CCc2ccc(-c3ccccc3)cc2)CC1	0	0	-	-	-	-
Cc1ccc(NC(=O)c2ncn(CCCNCc3ccccn3)n2)cc1C	0	0	-	-	-	-
COc1cc(-c2ccc(N)c(OC)c2)ccc1N	0	0	-	-	0	0
COc1ccccc1Nc1nc(Cl)c(C=O)s1	0	0	0	48	0	?
CC(/C=N/Nc1nnc2c(n1)[nH]c1ccccc12)=C\c1ccco1	-	0	0	32	?	-
CC(C)N=C(NS(=O)(=O)c1cccs1)c1ccccc1	0	0	0	0	13µM	0
O=C(COc1ccc(F)cc1)N/N=C/c1cccc2cccnc12	0	0	-	-	-	-
COc1ccccc1C(=O)NC(=O)Nc1nc(-c2ccccc2)cc(C(F)(F)F)n1	0	0	0	0	3.7µM	3.7µM
CC(C)c1ccc(S(=O)(=O)N2CCC(n3c(C(F)(F)F)nc4cccnc43)CC2)cc1	0	-	-	-	-	-
Cc1[nH]c2ccc(C(=O)NCc3ccccn3)cc2c1C	0	0	55	29	?	0
CN(Cc1ccccc1)C(=O)c1cccc(NC(=O)Cc2ccc(NC(=O)C3CCN(C(=O)c4ccccc4)CC3)cc2)c1	0	0[8.37 µM]	-	-	-	-
CCOC(=O)[C@@H]1[C@H]2COc3ccc(Br)cc3[C@@H]2N2C(=O)N(c3cccc(C)c3)C(=O)[C@]12C	0	0	0	0	?	0
O=[N+]([O-])c1ccc(OCCO)c(P(=O)(c2ccccc2)c2ccccc2)c1	0	0	0	0	0	0
Cc1ccc(O)c(NC(=O)c2ccc(Br)c(S(=O)(=O)N3CCCCC3)c2)c1	-73.2	-	-	-	-	-
NC[C@@H]1O[C@H](C23CC4CC(CC(C4)C2)C3)Cc2c1ccc(O)c2O	?	0	0	0	5.9µM	9.3µM
CC(=O)c1ccc(N2C(=O)C3C(C2=O)C(C(=O)c2ccc(Cl)cc2)N2CCCC32)cc1 (stereo not given)	0	0	0	0	0	?
CCN1CCN(c2ccc(S(=O)(=O)N3CCOCC3)cc2NC(=O)COc2ccc(F)cc2Cl)CC1	0	0	0	0	4.7µM	?
O=C(Cn1cncn1)c1ccccc1Br	0	0	0	0	0	0
Cc1ccc(C(=O)Nc2ccc(N3CCN(C)CC3)cc2)cc1C	0	0	80	32	12µM	0
O=[N+]([O-])c1ccc(Cl)cc1C=NNc1ccccn1	0	?	-	-	-	-
COc1ccc(N2C(=O)CS(=O)(=O)C23C(=O)N(Cc2ccccc2F)c2ccccc23)cc1Cl (stereo not given)	0	-	-	-	-	-
O=[N+]([O-])c1cccc(/C=N/Nc2ccccn2)c1	?	0	65	0	?	0
CCc1ccc(CNCCc2ccccc2F)cc1	-72	0	0	0	0	0
S=C1NC2(CCCCCC2)N=C1c1ccccc1	0	?	0	0	0	13µM
COCCNC(=O)c1c(NC(=O)Cc2coc3cc(C)ccc23)sc2c1CCCC2	0	-	-	-	-	-
O=C(Nc1ccc2c(c1)OCCO2)C1c2ccccc2OCC(=O)N1C1CC1 (stereo not given)	0	-	-	-	-	-
O=C1C=CC(=O)N1c1ccc(OC(F)F)cc1	0	?	0	0	9.3µM	0
S=c1nc(SCc2ccccc2)[nH]c2ccccc12	?	0	0	0	1.7µM	0
